# Results from PubChem BioAssay (NCI).
# Compounds without any hit were thinned out: in the full panel of roughly 83,000, 20% have a hit.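 Cells were grown in 96-well plates and exposed to the test compound at a single concentration for 48 hours; results are reported as percent growth, with values below 10 considered active.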 A number with no mark means an inactive call. Calls of active or inactive are those of the source.
# How the values were obtained:
# Assay in all cases: NCI-60 one-dose screen, 48 h (100 = growth as untreated, 0 = no growth, -100 = all killed)
# Settings in all cases: 10 µM unless noted
# SN12C renal = test system: SN12C renal
# UO-31 renal = test system: UO-31 renal
# TK-10 renal = test system: TK-10 renal
# ACHN renal = test system: ACHN renal
# CAKI-1 renal = test system: CAKI-1 renal
# CCRF-CEM leukemia = test system: CCRF-CEM leukemia
# MOLT-4 leukemia = test system: MOLT-4 leukemia
# SR leukemia = test system: SR leukemia
# A498 renal = test system: A498 renal
SMILES,growth (SN12C renal),growth (UO-31 renal),growth (TK-10 renal),growth (ACHN renal),growth (CAKI-1 renal),growth (CCRF-CEM leukemia),growth (MOLT-4 leukemia),growth (SR leukemia),growth (A498 renal)
COc1ccc(C2=NN(C(=O)c3cc(OC)c(OC)c(OC)c3)C(c3ccc(C#N)cc3)C2)cc1OC (stereo not drawn),53.5%,18.2%,31.9%,44.6%,5.45% (active),29.9%,49.5%,28.4%,–
O=C1NCN(c2ccccc2)C12CCN(CCCC(c1ccc(F)cc1)c1ccc(F)cc1)CC2,60.5%,26.1%,66.1%,61.7%,76.8%,94.4%,34.3%,8.54% (active),57.7%
COc1ccc(-c2cnnn2-c2cc(OC)c3c(c2)OCO3)cc1,36.8%,50%,40%,38.8%,29.6%,0.869% (active),4.11% (active),-30.4% (active),–
COc1cccc(C2C(C#N)=C(N)Oc3cc(OC)ccc32)c1 (stereo not drawn),24.9%,41.6%,50.6%,29.7%,20.6%,-1.19% (active),1.42% (active),-30.3% (active),–
COc1ccc2c(c1)C(=O)/C(=C/c1ccc([N+](=O)[O-])s1)O2,-8.43% (active),-79.1% (active),-15.3% (active),-54% (active),29.7%,0.726% (active),5.68% (active),11.4%,99.6%
O=C(OCCBr)c1ccc(Cl)c([N+](=O)[O-])c1,102%,88.9%,106%,104%,–,–,83.7%,86.5%,97.6%
CC(C)(C)c1cc(O)c(O)c(C(C)(C)C)c1,60.3%,27.3%,35.8%,18.3%,–,–,6.61% (active),11.2%,60.6%
O=C(/C=C/c1ccc(O)c(O)c1)N1CCN(c2ccc(Cl)cc2)CC1,69.8%,24.5%,49%,48.1%,50.5%,–,27.3%,26.6%,72.1%
COc1ccc(-c2nnc(COc3ccc(NC(=O)Nc4cc(C(F)(F)F)cc(C(F)(F)F)c4)cc3F)o2)cc1,5.21% (active),-4.7% (active),15.3%,11%,12.3%,16.2%,8.94% (active),-13.2% (active),-1.78% (active)
COc1ccc(-c2noc(N)c2-c2cc(OC)c3c(c2)OCO3)cc1,35.8%,52.2%,39%,40.8%,32.7%,5.26% (active),18.4%,-25.8% (active),–
CN(C)c1cccc2c(S(=O)(=O)N[C@H]3CC[C@H]4[C@@H]5CCc6cc(O)ccc6[C@H]5CC[C@]34C)cccc12,25.4%,10.7%,51.1%,30.8%,15.5%,–,17.3%,-16.1% (active),49%
Cc1ccc2c(c1)C(=O)/C(=C/c1ncc([N+](=O)[O-])n1C)O2,-15.3% (active),-39.7% (active),-29.8% (active),5.3% (active),-32.1% (active),0.686% (active),–,11%,76.4%
C[n+]1ccc(C#N)c2ccccc21,104%,55.4%,129%,81.9%,–,54.1%,64.5%,67.5%,95.3%
O=C(Nc1cccc([N+](=O)[O-])c1)c1cccc(C(=O)Nc2cccc([N+](=O)[O-])c2)c1,45.7%,56.7%,65.5%,64.7%,85.3%,116%,99.3%,83.9%,92.5%
C=C(C)[C@H]1CC/C(C)=C/CC[C@]2(C)O[C@H]2CC/C(C=O)=C\C1O (stereo partly drawn),101%,58.1%,106%,99%,–,137%,142%,120%,143%
CN(C(=O)c1ccccc1)N(C)C(=O)c1ccccc1,105%,93.2%,105%,106%,–,–,88.6%,92.8%,100%
COC1=CC(c2ccc[nH]2)=N/C1=C\c1[nH]c(C)c(C(=O)CCC(=O)Oc2ccc3c(c2)CCC2C3CC[C@]3(C)C(=O)CC[C@@H]23)c1C (stereo partly drawn),63.3%,52.9%,107%,62.7%,60.1%,–,25.6%,10.1%,102%
CCCCCCCCCCCCCCCCCc1nccn1CCO,52.2%,47.5%,112%,63.7%,–,79.7%,65.6%,–,72.5%
COc1ccc2c(c1)C(=O)c1c-2c(OCCN(C)C)nc2cc(OC)ccc12,22.6%,-43.7% (active),28.5%,-78.6% (active),9.1% (active),13.7%,-7.63% (active),-29.2% (active),38.4%

SMILES,growth (SN12C renal),growth (UO-31 renal),growth (TK-10 renal),growth (ACHN renal),growth (CAKI-1 renal),growth (CCRF-CEM leukemia),growth (MOLT-4 leukemia),growth (SR leukemia),growth (A498 renal)
NNC(=O)NO,106%,69.8%,94%,105%,106%,95.8%,91.6%,95.8%,114%
O=NC1CC=CCC1c1ccccc1 (stereo not drawn),108%,84.2%,103%,93.9%,103%,111%,102%,101%,–
COc1ccc(-n2nnc(C(=O)O)c2-c2cc(OC)c(OC)c(OC)c2)cc1,105%,110%,93.2%,105%,102%,105%,94%,85.4%,–
C[C@]12CC[C@@H]3c4ccc(O)c([N+](=O)[O-])c4CC[C@H]3[C@@H]1CC[C@@H]2NS(=O)(=O)c1ccc(C(F)(F)F)cc1,17.8%,-90.1% (active),46.5%,3% (active),–,18.3%,3.51% (active),-8.8% (active),46.3%
NC(=Nc1ccccc1)SCCCCSC(N)=Nc1ccccc1,87%,31%,97.3%,75.4%,74.2%,–,70.3%,–,82.3%
N#Cc1c2ccccc2c2n1-c1ccccc1OC(c1ccccc1)C2=O (stereo not drawn),15.4%,11.2%,–,29%,30.6%,6.32% (active),56.4%,-7.43% (active),30.6%
CCOC(=O)/C(=C/c1ccccc1)C(=O)c1ccccc1,72.6%,53.1%,–,70.5%,78.1%,3.43% (active),33.1%,6.68% (active),87.5%
COc1cc(/C=C/C(=O)c2c(-c3ccc(F)cc3)nc3sc(C)nn23)cc(OC)c1OC,35.9%,21.5%,–,24.6%,15.2%,-9.53% (active),13.4%,4.81% (active),85.2%
OCCOc1c(Cl)cc(Cl)cc1Cl,89.8%,87.8%,113%,–,93.8%,113%,111%,–,70.7%
COc1cc(/C=C/C(=O)Nc2ccc3c(c2)/C(=C\c2cccn2C)C(=O)N3)cc(OC)c1OC,41.2%,28.3%,–,54.9%,52.1%,31.9%,–,16.2%,46.8%
COc1ccc(-c2csc(NC(=O)c3cc(O)c(O)c(O)c3)n2)cc1,64.8%,30.3%,–,36%,38.6%,18.5%,28%,14.5%,112%
COc1cc2c(C#N)n3c(c2cc1OC)C(=O)C(c1ccccc1)Oc1ccccc1-3 (stereo not drawn),37.2%,15.8%,–,54.3%,65.6%,17.1%,–,12.5%,52.4%
C[C@@H]1CC[C@H]2[C@@H](C)C(O)O[C@@H]3O[C@]4(C)CC[C@@H]1[C@]32OO4 (stereo partly drawn),23.6%,1.61% (active),27.3%,–,22.9%,28.5%,33.8%,–,68.2%
COc1ccc(/C=C2\COc3ccc(O)c(O)c3C2=O)cc1OC,-67.7% (active),-87.9% (active),5.44% (active),–,11.1%,-13.9% (active),-21.5% (active),-1.26% (active),105%
CCN(CC)c1ccc(C(O)C2=CC(=O)c3ccccc3C2=O)cc1 (stereo not drawn),-28.1% (active),22.7%,-31.4% (active),-58.8% (active),–,–,7.92% (active),-5.59% (active),6.3% (active)
O=C(/C(=C/c1cccc([N+](=O)[O-])c1)c1ccccc1)c1ccccc1,35.6%,48.8%,–,40.1%,47.7%,1.9% (active),4.09% (active),4.42% (active),66.2%
CCCCCCCCCCCCCCCCN=C(CC(=O)O)C(=O)O,–,89.8%,83.9%,105%,104%,86.1%,79.4%,65.6%,95.6%
COc1ccc(/C=C(\C#N)c2ccccc2)cc1,86.6%,85.6%,–,–,78.2%,93.1%,96.1%,55.7%,79.4%
COc1cc2c(-c3nc4cc(Cl)c(F)cc4s3)cc(=O)oc2c(C)c1OC,-73.8% (active),-94.4% (active),–,-83.8% (active),-78.5% (active),-72.5% (active),-43% (active),-53.9% (active),8.7% (active)

SMILES,growth (SN12C renal),growth (UO-31 renal),growth (TK-10 renal),growth (ACHN renal),growth (CAKI-1 renal),growth (CCRF-CEM leukemia),growth (MOLT-4 leukemia),growth (SR leukemia),growth (A498 renal)
O=C(/C(=C/c1ccc([N+](=O)[O-])cc1)c1ccccc1)c1ccccc1,35.1%,43.1%,–,40.9%,48.6%,0.582% (active),-2.9% (active),0.152% (active),77%
COC(=O)C[C@@H]1CC=CC(=O)/C1=C(O)/C=C/c1ccccc1,-41.5% (active),-80.8% (active),-23.7% (active),–,-82.9% (active),10.8%,3.09% (active),5.6% (active),–
CC1(C)OC(=O)C(=Cc2ccccc2Br)C(=O)O1,96.6%,92.2%,–,102%,94.8%,98.2%,99.5%,79.7%,105%
O=C(Nc1nc(-c2ccccc2)cs1)c1cc(O)c(O)c(O)c1,50.5%,24.6%,–,40.3%,26.4%,9.11% (active),17.1%,8.07% (active),85.9%
O=[P@@]1(c2ccccc2)O[C@H](COCc2ccccc2)[C@@H](OCc2ccccc2)[C@H](OCc2ccccc2)[C@H]1NCc1ccccc1,-39.4% (active),-7.83% (active),13.5%,10%,–,–,0.343% (active),-2.72% (active),–
COc1cc(C2=NN(C(C)=O)C(c3ccc(OC(C)=O)cc3OC(C)=O)O2)c(OC(C)=O)c2ccccc12 (stereo not drawn),19.1%,5.38% (active),–,16.3%,8.08% (active),-1.14% (active),-2.56% (active),2.88% (active),25.2%
CCC1(c2ccccc2)Oc2ccccc2-n2c(C#N)c3ccccc3c2C1=O (stereo not drawn),95.6%,86.6%,–,96.5%,100%,95.6%,91%,89.2%,97%
O=C(NCCCO)c1cc(Cl)ccc1O,12.9%,48.1%,24.9%,14.6%,–,–,33.2%,26.1%,53.2%
CN1CCN(CC(=O)Nc2nc3c(s2)Nc2cc(Cl)c(Cl)cc2NC3=O)CC1,109%,85.4%,95.8%,–,102%,99.8%,90.8%,98.8%,106%
Cc1cc(C(=O)O)c(C)cc1C(=O)O,106%,73.5%,115%,–,102%,101%,87.7%,105%,103%
COc1cc(/C=C/C(=O)c2c(-c3ccc(Cl)cc3)nc3sc(C)nn23)cc(OC)c1OC,78.3%,51.2%,–,73.8%,93.7%,32.5%,48.3%,26.1%,85.5%
CCC(C)CC(C)C(=O)c1c(O)ccn(OC)c1=O (stereo not drawn),69.7%,58.3%,98.7%,–,92.9%,39.8%,68.1%,47.1%,98.7%
CCOC(Cc1c(N)[nH]c(=S)[nH]c1=O)OCC,110%,86%,108%,94.9%,–,–,88%,90.8%,104%
O=C(/C=C/c1ccc(Cl)cc1)c1ccccc1,98%,88.3%,–,110%,101%,87.9%,–,23.1%,87.5%
N#CCCN(CCO)c1ccccc1,97.6%,89.5%,93.7%,–,–,–,90%,86.3%,96.4%
Cc1cc2c(C#N)n3c(c2cc1C)C(=O)C(c1ccccc1)Oc1ccccc1-3 (stereo not drawn),27.8%,14.5%,–,32.6%,33.1%,19.4%,–,7.67% (active),41.2%
COc1cc2cn3c4ccc(O)cc4nc(N)c3c2cc1OC,18.6%,1.49% (active),50.4%,–,-4.04% (active),21.1%,8.22% (active),–,-14.4% (active)
O=C(Nc1nc(-c2ccc(Cl)cc2)cs1)c1cc(O)c(O)c(O)c1,22.6%,6.01% (active),–,15.9%,8.69% (active),8.08% (active),4.68% (active),0.551% (active),77.1%
